A selection: hits, their analogues and other compounds. The true share with any hit is near 2.1%.
EP2 modulator: EP2 receptor (human) modulation; P43116; EP2-expressing cells, cAMP HTRF FRET, PGE2 co-stimulation; induction, % at 25 µM; 0.83% of 260,000 active; AID 940;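 active means compounds whose cAMP rise, as percent of the full-agonist control response, exceeds 60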;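 further: rat C6 glioma line stably carrying human EP2 under a CMV promoter; the protocol text gives 20 µM as final concentration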
Target sequence (P43116 whole entry, looked up): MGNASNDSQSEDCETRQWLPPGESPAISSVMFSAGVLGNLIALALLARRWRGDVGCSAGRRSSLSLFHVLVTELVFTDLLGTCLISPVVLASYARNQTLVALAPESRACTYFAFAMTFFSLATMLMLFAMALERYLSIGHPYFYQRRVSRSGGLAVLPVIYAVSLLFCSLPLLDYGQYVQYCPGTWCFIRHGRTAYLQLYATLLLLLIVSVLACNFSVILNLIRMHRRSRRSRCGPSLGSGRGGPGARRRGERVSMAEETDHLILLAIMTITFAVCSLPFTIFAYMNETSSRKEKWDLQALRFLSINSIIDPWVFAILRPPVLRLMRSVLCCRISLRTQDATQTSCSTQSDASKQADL
GSH fluor: compound fluoresces at 488/530 nm on GSH beads; GSH beads flow cytometry, compound fluorescence 488/530 nm; hits give high values; fluorescence (KMESF) at 10 µM; 0.25% of 190,000 active; in the data active means fluorescence above about 89;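 further: glutathione beads carrying GST-tagged Bcl family fusion proteins plus one bare bead set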
Efa HMGR inh: inhibitors of class II HMG-CoA reductase from Enterococcus faecalis; purified E. faecalis HMGR, NADPH absorbance 340 nm kinetic; inhibition, % at 10 µM; 0.41% of 190,000 active;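 active means inhibition above a set limit, the median over all tested compounds plus 3 SD, cut at about 9.5% in these data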;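 further: enzyme runs in reverse so mevalonate oxidation gives rising NADPH absorbance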
Avidin bead fluor: avidin bead compound fluorescence profile; Avidin beads, compound fluorescence 488/530 nm, flow cytometry; hits give high values; 0.38% of 220,000 active; fluorescence (KMESF) at 10 µM; in the data active means fluorescence above about 47
EP2 antag: inhibitors of human EP2 prostaglandin E2 receptor | 0.52% of 260,000 active | P43116 | AID 1422 | C6 glioma cells expressing human EP2, cAMP TR-FRET; cells stimulated with saturating PGE2 | inhibition, % at 25 µM;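 active means percent inhibition above 40 after rounding to a whole number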;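 further: rat C6 glioma host cells with rolipram phosphodiesterase inhibitor present; the protocol text gives 20 µM as final concentration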
Each line names hits and unclear results; the compound was inactive in the other large screens.

CC(C)NC(=O)C(=O)NNC(=O)C12CC3CC(CC(C3)C1)C2	GSH fluor 109
O=C(O)c1ccc(-c2ccc(/C=N/Nc3ccc([N+](=O)[O-])cc3)o2)cc1	EP2 antag 46 (no result: GSH fluor, Efa HMGR inh)
CCN1CCCC1CN(Cc1cc2ccc(C)cc2[nH]c1=O)C(=S)Nc1ccc(C)cc1 (stereo unspecified)	none (no result: GSH fluor, Efa HMGR inh, Avidin bead fluor)
O=c1c2ccccc2sn1-c1ccc(S(=O)(=O)N2CCCC2)cc1	none
CCc1c(C(=O)NNC(=S)NC2CCCCC2)csc1C	none
Cc1cc2c(s1)c1cnn(CC(=O)N3CCN(c4ccc(F)cc4)CC3)c(=O)c1n2C	none (no result: GSH fluor, Efa HMGR inh, Avidin bead fluor, EP2 antag)
Fc1ccc(Br)cc1C1C=C(c2ccc(Br)s2)Nc2ncnn21 (stereo unspecified)	none
CN(C)c1ccc(/C=C2/NC(=O)NC2=O)cc1	Avidin bead fluor 113
CCN(CC)CCCNC(=S)N1CCN(Cc2ccccc2)CC1	none (no result: GSH fluor, Efa HMGR inh, Avidin bead fluor)
CCOC(=O)c1oc2ccc(OC)cc2c1CSc1ccccn1	EP2 modulator 62 (no result: GSH fluor, Efa HMGR inh, Avidin bead fluor)
CCc1nn(CC(=O)NCc2ccc(F)cc2)c(=O)c2cc3sccc3n12	none (no result: GSH fluor, Efa HMGR inh, Avidin bead fluor, EP2 antag)
CC(=O)NNC(=S)NCCc1ccccc1	Avidin bead fluor 96
O=C(Oc1ccccc1-c1nnco1)c1ccccc1	none
Cc1cc(SCC(=O)N2CCCc3ccccc32)nc(SCC(=O)c2ccccc2)n1	none (no result: GSH fluor, Efa HMGR inh, Avidin bead fluor)
Cc1ccc(S(=O)(=O)/N=C2/C=C(Sc3ncn[nH]3)C(=O)c3ccccc32)c(C)c1	Efa HMGR inh 13, EP2 antag 54
CC(=O)c1cccc(Nc2nc(-c3ccc(O)cc3O)cs2)c1	EP2 antag 70 (no result: GSH fluor, Efa HMGR inh, Avidin bead fluor)
COc1ccc(N2CCN(C(=O)C3CCC(Cn4c(=S)[nH]c5ccccc5c4=O)CC3)CC2)cc1 (stereo unspecified)	Efa HMGR inh 22
CCN(CC)CCCOc1nc(C)nc2c1oc1ccccc12	none
Cc1sc2nc(C(C)C)n3c(SCC(=O)c4ccccc4F)nnc3c2c1C	none (no result: GSH fluor, Efa HMGR inh, Avidin bead fluor)
CCc1cc(C(=O)OC)c(NC(=O)C2CC(=O)NN2Cc2ccccc2)s1 (stereo unspecified)	EP2 modulator 63
O=C1C(c2c(O)[nH]c3ccccc23)=Nc2ccccc21	none (no result: EP2 modulator)
COc1ccc2cc(C#N)c(SCC(=O)OC(C)C)nc2c1	EP2 modulator 84 (no result: GSH fluor, Efa HMGR inh, Avidin bead fluor)
CCOC(=O)CSc1nc2c(sc(=S)n2-c2ccc(OCC)cc2)c(=O)[nH]1	none
CCOc1ccc(-n2c(=S)sc3c(=O)[nH]c(SCC(=O)N4CCC(C)CC4)nc32)cc1	EP2 modulator 62
c1ccc(-c2onc3c2CCCC3)cc1	GSH fluor 242
Cc1ccc(NC(=O)c2cc(N3C(=O)C=CC3=O)ccc2N2CCOCC2)cc1Cl	EP2 antag 94
O=C(c1ccco1)N1CCC(O)(c2cccc(F)c2)CC1	none (no result: GSH fluor, Efa HMGR inh, Avidin bead fluor)
C#CCOc1cccc(CN2CCc3onc(-c4ccc(F)c(F)c4)c3C2)c1	none (no result: GSH fluor, Efa HMGR inh, Avidin bead fluor)
Cc1nn(CCC(N)=O)c(=O)c2cc3sccc3n12	none (no result: GSH fluor, Efa HMGR inh, Avidin bead fluor)
COC(=O)c1cc2c(ccn2-c2ccc(F)cc2)n1CC(C)C	none
O=C(CN1CCOCC1)Nc1sc2c(c1C(=O)c1cccc(F)c1)CCC2	EP2 modulator 68.3 (no result: GSH fluor, Efa HMGR inh, Avidin bead fluor)
COc1ccc(CSC(=N)N)cc1[N+](=O)[O-]	none
CCn1c2ccccc2n2c(=O)c(=O)n(CC(=O)N3CCc4ccccc43)nc12	none (no result: GSH fluor, Efa HMGR inh, Avidin bead fluor)
C=C(C)CSc1nc2c(c(=O)n(C)c(=O)n2C)n1Cc1ccc(Cl)cc1	EP2 modulator 61 (no result: GSH fluor, Efa HMGR inh, Avidin bead fluor)
Cc1cc(=O)[nH]c(N/N=C/c2ccc(C)o2)n1	none
COc1cc(N2CCCC2)c(OC)cc1/C=c1/sc2nc3ccccc3n2c1=O	Avidin bead fluor 63 (no result: EP2 antag)
COc1cc(OC)c(C2C3=C(CCCC3=O)Nc3[nH]n(-c4ccccc4)c(=O)c32)cc1OC (stereo unspecified)	none (no result: GSH fluor, Efa HMGR inh, Avidin bead fluor)
CCS(=O)(=O)n1nc(-c2ccco2)nc1N	Efa HMGR inh 10
O=C(O)c1cccc(Oc2ccc([N+](=O)[O-])cc2)c1	none
CCOc1cccc(C(=O)Nc2nc3ccc(F)cc3s2)c1	none (no result: GSH fluor, Efa HMGR inh, Avidin bead fluor)
CCC(=O)OCN1C(=O)C=CC1=O	EP2 antag 82 (no result: GSH fluor, Efa HMGR inh, Avidin bead fluor)
Cc1[nH]nc2c1C1(CCC3(CC1)OCCO3)C(C#N)=C(N)O2	Efa HMGR inh 10
CCOc1ccc2[nH]c(=O)c(CN(Cc3ccco3)C(=S)NCc3ccco3)cc2c1	none (no result: GSH fluor, Efa HMGR inh, Avidin bead fluor)
COc1ccc(CCNC(=O)CSc2nc3ccccc3c(=O)[nH]2)cc1OC	none (no result: GSH fluor, Efa HMGR inh, Avidin bead fluor)
O=c1c2cn[nH]c2nc(SCc2cc(=O)n3cc(Br)ccc3n2)n1-c1ccc(Br)cc1	none
COc1cc(/C=C2\N=C(c3ccccc3C)OC2=O)ccc1OC(C)=O	none (no result: GSH fluor, Efa HMGR inh, Avidin bead fluor)
S=C1NCN2CCN(CC2)CNC(=S)C(=S)NCN2CCN(CC2)CNC1=S	EP2 antag 48.2 (no result: GSH fluor, Efa HMGR inh, Avidin bead fluor)
Fc1ccc(C2=NN(c3ccccc3)C(c3ccco3)C2)cc1 (stereo unspecified)	Efa HMGR inh 13
O=C1CCCC(O)=C1C(C#Cc1ccccc1)C1=C(O)CCCC1=O	EP2 antag 43
O=C(O)c1ccc(CSc2nnc(-c3ccccc3)n2-c2ccccc2)cc1	none (no result: GSH fluor, Efa HMGR inh)
O=C(/C=C/c1ccccc1)c1ccc(O)cc1O	none (no result: GSH fluor, Efa HMGR inh, Avidin bead fluor)
Cc1cc(C)n(-c2cccc(CN(CCN3CCOCC3)Cc3cccnc3)c2)n1	none (no result: GSH fluor, Efa HMGR inh, Avidin bead fluor)
Cc1ccc([N+](=O)[O-])cc1Nc1nc(N2CCOCC2)nc(N2CCOCC2)n1	Efa HMGR inh 10
Cc1cc(-c2ccc(Br)s2)nc(-n2cccc2)n1	none
O=C(NCc1ccco1)c1ccc2snnc2c1	Avidin bead fluor 187
O=C(NCc1ccccc1Cl)c1ccc(-c2ccccc2)cc1	none
CC(C)(C)C(=O)NC1CC2CCCC(C1)N2C(=O)Nc1cccc(F)c1 (stereo unspecified)	none (no result: GSH fluor, Efa HMGR inh, Avidin bead fluor)
O=C1CC(=O)N(Cc2ccco2)C(=S)N1	Efa HMGR inh 21
CCOc1c(Br)cc(/C=C2/SC(=O)N(CC(=O)N3CCCC3)C2=O)cc1OC	none (no result: EP2 antag)
Cc1cccc2c(C(=O)NCc3nc(-c4ccccc4Cl)no3)cc(=O)[nH]c12	none (no result: GSH fluor, Efa HMGR inh, Avidin bead fluor)
COc1ccc(NC(=O)NC2CCN(C(C)C)CC2)c(OC)c1	none
O=C(Nc1cccc(NC(=O)c2ccc3c(c2)OCO3)c1)c1cccc(Cl)c1	none (no result: GSH fluor, Efa HMGR inh, Avidin bead fluor)
CCOC(=O)COc1c(Br)cc(/C=C2\SC(=O)N(CC(=O)N3CCCC3)C2=O)cc1OC	Avidin bead fluor 80 (no result: EP2 antag)
CCC(C(=O)N1CCN(c2ccccn2)CC1)n1nc(C)n2c(cc3occc32)c1=O (stereo unspecified)	none
CC1CCCCC1NC(=O)Cn1c(=O)n(C(C)C)c2ncccc21 (stereo unspecified)	none (no result: GSH fluor, Efa HMGR inh, Avidin bead fluor, EP2 antag)
Oc1ccc2ccccc2c1CN(Cc1c(O)ccc2ccccc12)C1CCCCC1	EP2 antag 55 (no result: GSH fluor, Efa HMGR inh, Avidin bead fluor)
Cc1ccc(C)c(N=Cc2ccc(-c3ccc([N+](=O)[O-])cc3)o2)c1	Efa HMGR inh 16
Cc1ccc(C)c2[nH]c(=O)c(CN(CCc3ccccc3)C(c3nnnn3C(C)(C)C)C(C)C)cc12 (stereo unspecified)	none (no result: GSH fluor, Efa HMGR inh, Avidin bead fluor)
O=S(=O)(c1cccc(S(=O)(=O)N2CCCC2)c1)c1ccc(Cl)c(Cl)c1	none (no result: GSH fluor, Efa HMGR inh, Avidin bead fluor)
CSCCC(NS(=O)(=O)/C=C/c1ccccc1)C(=O)O (stereo unspecified)	Efa HMGR inh 10
Cc1nn(CCC(=O)Nc2ccc3[nH]c4c(c3c2)CCCC4)c(C)c1C	none (no result: GSH fluor, Efa HMGR inh, Avidin bead fluor)
